# Source: PubChem
# In the library only some 1.3% were active in any assay of this set; here they are far more common.
# Mac1 fbg enh: enhancers of human CD11b/CD18 binding to fibrinogen; P05107+P11215; K562 CD11b/CD18 adhesion to fibrinogen, ATPlite luminescence; activation, % at 10 µM; 93,000 compounds, 0.07% hits; AID 1499;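 active = 10 µM primary screen giving 50% or more activity, confirmed by 40% or more on retest at that dose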
# Target sequence (P05107 whole entry, looked up, other chains not shown): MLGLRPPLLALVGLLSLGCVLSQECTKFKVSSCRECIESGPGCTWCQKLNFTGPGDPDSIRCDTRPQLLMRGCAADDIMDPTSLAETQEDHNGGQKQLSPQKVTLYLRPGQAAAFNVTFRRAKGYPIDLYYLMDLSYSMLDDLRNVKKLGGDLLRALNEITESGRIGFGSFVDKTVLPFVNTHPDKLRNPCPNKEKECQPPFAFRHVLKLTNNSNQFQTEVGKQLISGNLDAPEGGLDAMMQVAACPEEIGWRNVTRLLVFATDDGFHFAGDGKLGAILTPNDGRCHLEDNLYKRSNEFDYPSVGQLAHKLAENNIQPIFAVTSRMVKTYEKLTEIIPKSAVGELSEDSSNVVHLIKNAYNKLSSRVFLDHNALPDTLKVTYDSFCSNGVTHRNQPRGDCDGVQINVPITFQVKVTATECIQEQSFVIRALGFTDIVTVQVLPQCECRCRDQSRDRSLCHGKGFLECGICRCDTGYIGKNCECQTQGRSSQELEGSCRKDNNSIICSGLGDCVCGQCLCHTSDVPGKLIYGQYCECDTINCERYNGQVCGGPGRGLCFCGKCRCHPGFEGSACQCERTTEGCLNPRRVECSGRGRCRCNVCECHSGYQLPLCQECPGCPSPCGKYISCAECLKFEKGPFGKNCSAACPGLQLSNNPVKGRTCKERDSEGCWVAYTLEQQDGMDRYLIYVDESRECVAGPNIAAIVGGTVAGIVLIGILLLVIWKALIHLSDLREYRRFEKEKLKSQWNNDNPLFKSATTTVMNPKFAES
# MRP reversal: MRP-mediated drug resistance reversal. H69AR cells + 2 uM doxorubicin, CellTiter-Glo, 72 h. differential viability (reversal), % at 10 µM. 85,000 compounds, 0.04% hits. AID 602;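 active = viability drop by adding the cancer drug above about 55%, with treated viability meeting a 40% cutoff, limit read from the data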;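 also: viability without doxorubicin minus viability with 2 µM doxorubicin for each compound; larger differential means the compound sensitizes cells more to doxorubicin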
# Mac1 fbg inh: inhibitors of human CD11b/CD18 binding to fibrinogen | P05107+P11215 | K562 CD11b/CD18 adhesion to fibrinogen, ATPlite luminescence; Mn2+ added to activate the integrin | inhibition, % at 10 µM | 93,000 compounds, 0.54% hits;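 active = primary inhibition of 50% or more at 10 µM, then 40% or more on retest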
# Phagocytosis inh: blocks phagocytosis by macrophages. J774A.1 macrophage IgG-bead phagocytosis, imaging. inhibition, % at 5 µM. 110,000 compounds, 0.07% hits. AID 1029;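 active = inhibition above the mean of the plate negative controls plus 5 SD, cut at about 13% in these data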;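 also: phagocytic index as fraction of beads internalized from green versus red external bead signal; plate controls were DMSO negative control for no effect and cytochalasin-D positive control for full effect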
# SDO1 yeast rescue: compounds rescuing growth of sdo1-depleted yeast, bone marrow failure model; S. cerevisiae sdo1-depleted JHY4D growth rescue, OD600 30 h; stronger effect = higher value; pdr5 snq2 efflux-pump mutant strain; 140,000 compounds, 0.21% hits; z-score at 10 µM; AID 817;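 active = z-score above 3 at both the 24 hr and the 30 hr optical density reads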;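 also: z-score against mean and SD of all compound wells on the same plate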
# MRP1 act: MRP-1 activation; H69AR cells + doxorubicin, viability rescue, CellTiter-Glo; viability increase, % at 10 µM; 140,000 compounds, 0.61% hits; AID 799;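 active = viability gain under doxorubicin at or above a set limit, the compound median plus 3 SD, cut at about 4.7% in these data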;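 also: MRP-1 overexpressing cells given doxorubicin 25 µM after compound pretreatment; 18-22 h compound pretreatment then 72 h with doxorubicin before readout; 0% = doxorubicin-only wells and 100% = vehicle-treated cells without doxorubicin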
# The depositor's hits bear a star; . = no result shown; [ ] = another dose, or the depositor's remark.
SMILES,Mac1 fbg enh,MRP reversal,Mac1 fbg inh,Phagocytosis inh,SDO1 yeast rescue,MRP1 act
O=C(COC(=O)CCCOc1ccc(Cl)cc1Cl)Nc1cccc(Cl)c1,.,.,.,-4,-1.1,-2
COC(=O)[C@@]1(Cc2ccc(F)cc2)[C@H]2c3cc(C(=O)N4CCCC4)n(CCc4c[nH]c5ccc(OC)cc45)c3C[C@H]2CN1C(=O)c1ccccc1,.,.,.,.,-0.98,-3
C[C@@H](C(=O)Nc1ccc2ccccc2c1)[C@H]1C[C@]1(C)[C@H](NC(=O)c1cccnc1)c1ccccc1,.,.,.,.,7.2*,-4
O=C(Nc1ncc(Cc2cccc(Cl)c2)s1)c1ccc([N+](=O)[O-])cc1,6,.,72,.,0.05,0
CCc1ccc(/C=C2\SC(=S)N(CCCC(=O)Nc3nccs3)C2=O)cc1,29,.,1,2,0.46,-2
Cc1ccc(-n2ncc3c(NCc4ccc5c(c4)OCO5)ncnc32)c(C)c1,.,-32,.,.,14*,-5
N#Cc1nc(COc2ccc(Br)cc2)oc1NCCN1CCOCC1,0,.,-6,-2,-0.42,7.7*
COc1cccc(CNC(=O)c2cc3oc4ccccc4c3n2C)c1OC,0,-10,-21,0,-0.6,0
O=C(C[n+]1cnn(CC(=O)c2ccc(Cl)cc2Cl)c1)c1ccc([N+](=O)[O-])cc1,0,.,-5,-4,0.71,-4
CCC1SC2=NC(C)=C(C(=O)OCCOC)C(c3ccc(C(=O)OC)cc3)N2C1=O (configuration not stated),0,19,-6,0,0.29,7.8*
CCOc1ccc(OCC)c(NC(=O)C2C3C=CC(O3)C2C(=O)NCc2ccco2)c1 (configuration not stated),1,-8,8,-1,0.16,-3
COc1ccc(NC(=O)CCCC2CCCCC2)cc1S(=O)(=O)N1CCCCC1,.,.,.,.,0.03,5.7*
Cc1cc(C)cc(OCC(=O)NCc2nc(-c3ccccc3)no2)c1,-6,-26,-11,23*,-1.3,-3
O=C1NC(=O)C2(COC3(CCCC3)OC2)S1,-2,-1,-18,-2,1,4.8*
O=C(Cc1ccccc1)NC(Nc1ccccc1)C(Cl)(Cl)Cl (configuration not stated),-1,.,-1,-1,0,-5
COC(=O)c1ccc(NC(=O)C(=O)N2CCN(C(=S)Nc3ccc(OC)cc3)CC2)cc1,-1,.,-21,-11,0.41,0
Cc1[nH]n(-c2ccccc2)c(=O)c1/C=N/c1ccccn1,.,11,.,.,0.48,3
COc1ccc(-c2cc(C(F)(F)F)nc(SCC(=O)NCc3cccs3)n2)cc1OC,.,.,.,-4,0.36,-3
Cc1cc2cc(CN(Cc3cccs3)S(=O)(=O)c3ccc4c(c3)OCCO4)c(=O)[nH]c2cc1C,.,.,.,2,-1.3,-1
NC(=O)C1CCN(CC(=O)Nc2cccc(C(=O)Nc3cccc(C(F)(F)F)c3)c2)CC1,3,.,2,2,1.4,0
Cc1ccc(NC(=O)CSCC(=O)N2c3ccccc3CCc3ccccc32)cc1,-2,.,6,-1,-0.71,-3
C=CCN(C(=O)Nc1ccc(Cl)cc1)C1CC(=O)N(c2ccc(OC)cc2)C1=O (configuration not stated),3,1,2,0,-0.6,6.6*
CCCCc1ccc(/C=C2\C(=O)ON=C2c2ccccc2)s1,.,.,.,39*[artifact],-0.8,-2
O=C(Nc1ncc(Cc2ccccc2Cl)s1)c1ccc(-c2cccc([N+](=O)[O-])c2)o1,7,.,10,-2,0.05,5.2*
O=[N+]([O-])c1cccc(S(=O)(=O)Nc2nc3ccccc3nc2Nc2cccc(S(=O)(=O)N3CCCCC3)c2)c1,4,.,98*,-4,-0.42,-6
SMILES,Mac1 fbg enh,MRP reversal,Mac1 fbg inh,Phagocytosis inh,SDO1 yeast rescue,MRP1 act
O=C(/C=C/c1ccc([N+](=O)[O-])cc1)N1CCN(c2ccccc2F)CC1,.,.,.,-2,-1.4,35*
FC(F)(F)c1cnc(NNC(=S)Nc2ccccc2Cl)c(Cl)c1,-10,.,100*,-3,0.23,-4
CNC(=O)C(=O)NCCc1ccc(Cl)cc1,3,-1,-4,0,-0.25,-1
O=C(Nc1ncc(Cc2ccccc2Cl)s1)c1ccc([N+](=O)[O-])cc1,.,.,.,-6,-1.3,1
CCOC(=O)COn1c(=O)c(=O)n(O)c2ccccc21,-2,0,2,0,0.55,-1
O=C(OC1CCc2ccccc2C1=O)c1ccccc1O (configuration not stated),-3,-8,-4,2,-2,14*
Clc1ccc(CSc2ncn[nH]2)cc1,3,-2,-7,-1,-0.42,5.9*
Cc1[nH]n(-c2ccccc2)c(=O)c1N=Nc1nccs1,1,.,56*,-2,0.21,-2
Cc1cc2nnc(SCc3ccccc3)n2c(N)n1,-2,.,-1,-2,-0.77,-2
Cn1c(=O)c(NCCc2ccccc2)c2c3c(cccc31)C(=O)c1ccccc1-2,-2,64*,11,-1,-0.86,-4
O=C(C1CC1)N1CCC(c2nc(-c3ccc(S(=O)(=O)NCC4CCCO4)cc3)no2)CC1 (configuration not stated),-3,-1,62*,-1,-0.88,-1
CCc1nnc(NC(=O)c2ccc(S(=O)(=O)N3CCCCCC3)cc2)s1,.,1,.,.,-0.71,5.4*
O=C(NCc1ccc(F)cc1)c1noc2c1CCCC2,-2,3,6,-2,0.87,4.9*
O=C(Nc1cccn(Cc2c(Cl)cccc2Cl)c1=O)c1c(Cl)cccc1Cl,.,.,.,.,-1.9,9.2*
CCCn1c(=O)c(C(=O)NNS(=O)(=O)c2ccc(Cl)cc2)c(O)c2ccccc21,.,.,.,-7,-1.9,-3
Cc1cc(Br)ccc1NC(=S)Nc1cccc([N+](=O)[O-])c1,-10,.,99*,-9,-1.8,-3
O=C(O)c1cccc(N2C(=O)C3CC=CCC3C2=O)c1 (configuration not stated),.,-1,.,.,0.04,3
CN(C)c1nc(-c2ccccc2)cc(C(F)(F)F)c1C#N,8,.,3,-4,-0.97,-2
CCOc1ccccc1NC(=O)c1ccc(Cl)c(NC(=O)CC(c2ccccc2)c2ccccc2)c1,0,.,6,1,0.86,1
O=C(CN1CCN(Cc2ccc(Cl)cc2)C1=O)NCCCN1CCOCC1,6,8,-12,-1,0.13,1
Cc1cc(C)nc(N/N=C/c2ccccc2)n1,.,.,.,.,0.49[15.7 µM],1
CCOC(=O)c1[nH]c2cc(OC)c(OC)cc2c1N,-1,0,12,1,0.04,8.5*
COc1ccc(CC(=O)Nc2ccc3c(c2)CCC3)cc1OC,-6,.,65*,0,1.6,0
Cc1ccc(NC(=O)C(=O)c2c(-c3ccccc3)cc3ccccn23)cc1S(=O)(=O)N1CCOCC1,-1,13,4,.,-0.47,4.8*
COc1ccc(C(=O)NCc2ccc3c(c2)OCO3)cc1S(=O)(=O)N(C)Cc1ccccc1,1,.,16,.,-0.69,7.3*
Cc1cccc2cc(CN(Cc3cccs3)S(=O)(=O)c3ccc4c(c3)OCCO4)c(=O)[nH]c12,5,.,10,.,-1,9.3*
CCCCOc1ccc(C(=O)Oc2ccc(C)nc2)cc1,2,6,-3,-3,-1,5.5*
